The campaign covered roughly 69,000 compounds. About 8,600 (12%) showed an effect of 50% or more. Shown is part of a subset that was picked to be rich in strong results.

Here are results for 67 compounds from ChEMBL document CHEMBL4513216, “Probing the Open Global Health Chemical Diversity Library for Multistage-Active Starting Points for Next-Generation Antimalarials” (ACS Infect Dis, 2020).

The test system of this assay is Plasmodium berghei. Put plainly: Screen against P. berghei liver stage (PbLuc), transformed with Luciferase, at 10uM. It counts as functional, HepG2. To be noted: tested at 10 uM.
For `Cc1ncsc1C(=O)N(C)Cc1ccccc1`, the INHIBITION is -15.75%. As to `O=C(C1CCCc2[nH]ncc21)N1CCCC1` (configuration not stated), the INHIBITION is given as 17.4%.

As for `Cc1noc(C)c1CN1CCOC2(CCCN(c3ncccn3)C2)C1` (configuration not stated), the INHIBITION was -21.1%. With `Cc1cc(C)c(C(=O)Nc2cccc(CN3CCC(CO)CC3)c2)o1`, the INHIBITION is listed as -30%. For `c1cc(CNCC2Cn3nncc3CO2)co1` (configuration not stated) the value was -21.7%; for `OC1COCCN(Cc2cc(-c3ccccc3OC(F)(F)F)no2)C1` (configuration not stated), -26.1%.

`COC(=O)C(C)N(Cc1cc(C)on1)C1CC1` (configuration not stated): the INHIBITION came out at 52.2%. Consider `Cc1nnc(CNC(C)c2cc(C)c(F)c(C)c2)s1` (configuration not stated), for which the INHIBITION was determined as 36.2%.

As for `COCCC(=O)N1CCOCC(Cc2ccc3c(ccn3C)c2)C1` (configuration not stated), the INHIBITION was 17.475%. Consider `O=C([C@H]1C[C@@H]2CCN(C3CCOCC3)C[C@H]2O1)N1CCCC1`, for which the INHIBITION is given as 51%.

As for `CC(C)COCC1CN(Cc2ccsc2)Cc2ncn(C)c21` (configuration not stated), the INHIBITION was found to be 16.4%. For the compound `Cc1cc(C)nc(CN2CCOC(c3ccc(Cl)cc3)C2)n1` (configuration not stated), the INHIBITION worked out at 41.5%. For the compound `Cc1cc(C(=O)N(CC(=O)O)CC(C)C)ccc1F`, the INHIBITION is 40.9%. For `c1cc(CN2CCC(c3nnc4n3CCCCC4)CC2)c2nonc2c1` the value was 64.4%; for `CC(C)(C)NC(=O)c1ccn(COc2c(Cl)cccc2Cl)n1`, 20.9%; for `O=S(=O)(NCc1ccccc1Cn1cncn1)N1CCCCC1`, 25.1%.

On to `CCS(=O)(=O)NC[C@]12COC[C@H]1CN(Cc1cccc(OC)c1)C2`, for which the INHIBITION turned out to be 39.2%. Next, `Cc1nc(O)cc([C@@H]2CN(C(=O)C3CC3)C[C@H]2c2ccccc2F)n1`: 60.55%; `Cc1ccc(Sc2ccc(CN3CCC4(CC3)NCCNC4=O)o2)cc1`: 66.1%; `Cc1cc(C)n(CCCNC(=O)[C@@H](C)NC(=O)OC(C)(C)C)n1`: 15.8%. Regarding `CC(C)C(=O)N1CCC2(CCN2CC2CC2)C1` (configuration not stated), the INHIBITION was determined as 8.85%. Next, `Cc1c(NCC(C)(C)C)cccc1C(=O)NCc1ncnn1C`: -30.1%. For the compound `Cc1ccc(-c2cc(C3=NC(=CN4CCN(C)CC4)NO3)[nH]n2)cc1`, the INHIBITION is 41.8%. Turning to `COc1ccccc1C(C)N1CCN(S(=O)(=O)N(C)C)CC1` (configuration not stated), the INHIBITION came out at 14.7%. For `OC1(Cn2ccc3ncccc32)CCN(Cc2ccccc2F)CC1` the value was 70.1%; for `Cn1cc(CN2CC[C@H]3OCC[C@@H](C(=O)NCc4ccco4)[C@@H]3C2)cn1`, 5.96%; for `COCCC(=O)N1CCCC2(CCN(c3ccccc3)C2=O)C1` (configuration not stated), -3.58%. Next, `COc1cccc(N2CCN(CC(O)c3ccc(C)cc3)CC2)c1` (configuration not stated): 17.4%; `CN(CC1CCCCO1)C(=O)c1ccnc(OC2CCC2)c1` (configuration not stated): 9.48%. For `O=C(NCCNC(=O)C1CCN(c2ncccn2)CC1)c1ccoc1` the value was 15.1%.

In the case of `COc1cc(CN2CC[C@@H](N3CCCCCC3)[C@H](O)C2)cc(Cl)c1OC`, the INHIBITION is given as 1.56%. For `CNC(=O)[C@@]12CCO[C@@H]1CCN(S(=O)(=O)c1ccc(C)cc1)C2`, the INHIBITION is on record as 21.8%.

Consider `COc1ccccc1Oc1cncc(C2CCCN(CC(N)=O)C2)n1` (configuration not stated), for which the INHIBITION was 20.8%. `FC(F)(F)CCc1ccnc(N2CCN(Cc3ccncc3)CC2)n1`: the INHIBITION was -0.178%. Regarding `COC(=O)CNC(=O)Cn1ccc2cccc(OC)c21`, the INHIBITION came out at 48.9%. On to `COC(=O)C(C)(C)NC(=O)C1CC(=O)N(CC(F)(F)F)C1` (configuration not stated), for which the INHIBITION came to -28.7%. For `CC(C(=O)NCc1ccnc(N2CCCCCC2)c1)n1cccn1` (configuration not stated) the value was -39.6%; for `CCCN(Cc1ccc(OC)nc1)Cc1ccccc1OC`, 37.8%; for `COCCNC(=O)c1cc2c(c3ccccc3n2C)n1C(=O)N(C)C`, 36.9%.

In the case of `COc1ccc(CCCC(=O)NCc2c(C)noc2C)cc1F`, the INHIBITION is reported as 29.3%.

For `O=C(c1ccco1)N1C[C@H]2CCCN(CC3CCOCC3)[C@H]2C1`, the INHIBITION is listed as 49.5%. Next, `CCOc1ccc2c(c1)CN(Cc1nc3c(cnn3C)c(=O)[nH]1)CC2`: 48.2%; `Nc1cc(-c2cccs2)nn(CC(=O)N2CCc3ccccc32)c1=O`: 72.2%; `Cc1cccc(C(=O)N2CCN(C)CC2)c1NC(=O)c1ccncc1`: 52.6%. For `c1ncn(CC2CN(Cc3nc(-c4ccsc4)no3)CCO2)n1` (configuration not stated) the value was -3.165%; for `COc1nn(C)cc1C(=O)N1CCC(c2ccccc2)C1` (configuration not stated), 11.8%; for `OC1(CN2CCOC(CNc3cccnn3)C2)CCCCC1` (configuration not stated), 25.4%. Turning to `CC(C)n1nccc1NC(=O)NCCc1nc2ccc(F)cc2n1C`, the INHIBITION was 73.6%. With `CC(C(=O)N1CCn2cncc2C1)N1CCCC1` (configuration not stated), the INHIBITION was 47.9%. `Cc1cnn(C2CN(CC(=O)N(C)Cc3cccs3)C2)c1`: the INHIBITION turned out to be 52.2%. As for `CCN(CC)S(=O)(=O)NC1CCN(c2ccc(OC)cc2)CC1`, the INHIBITION stood at 12.8%. Regarding `CN(C)S(=O)(=O)N1CCC[C@]2(C[C@@H](Oc3ncccc3F)CO2)C1`, the INHIBITION was 20.6%. Next, `O=C(NCC1CC2(CO1)CN(Cc1cccs1)C2)C1CCC1` (configuration not stated): 27.6%; `CCC[C@H]1CN(c2nc(CO)cs2)C[C@@H]1NC(=O)C1CCC1`: 48.2%. For the compound `CN(C(=O)CN1CCc2nn(C)c(=O)cc2C1)c1nccs1`, the INHIBITION worked out at 29%. For `CN1C(=O)CCC12CCN(c1ccc(C#N)cn1)CC2` the value was 38.5%; for `CN(Cc1cnn(C)c1)C1CCN(c2cccc(-c3cscn3)c2)CC1`, 45.6%. Next, `COCCN1CCC(CNC(=O)C2(c3ccc(Br)cc3)CCCC2)C1` (configuration not stated): 52.5%; `COC(=O)c1ccc(N2CCN(C(=O)c3ccncc3)C(C)C2)cc1` (configuration not stated): 27.1%; `Cc1ccn(-c2ccccc2NCc2ncc[nH]2)n1`: 7.9%. For the compound `COc1ccc(F)c(CN2CCCC3(CCN(C4CCOCC4)C3)C2)c1` (configuration not stated), the INHIBITION is reported as 77.8%. For `CC(C)CNc1c(NCc2ccco2)c(=O)c1=O`, the INHIBITION worked out at -4.28%. For `c1cnnc(N2CCCC(NCc3cccc4c3OCO4)C2)c1` (configuration not stated) the value was 53.7%; for `N#CCCN(Cc1ccco1)C(=O)C1CCCc2ccccc21` (configuration not stated), 24.2%; for `Cc1noc(C)c1C(=O)NCCN1CCOCC1`, -27.8%. For `CCc1c(O)nc2nc(N3CCCC3)nn2c1C`, the INHIBITION was 44.1%. As for `CN(C)c1ccc(NC(=O)NCc2ccc(Cl)s2)cn1`, the INHIBITION is on record as -21%.
